The supplement of paper PMC6555819

What was measured:
Experiment in all cases: PBM binding z-score (relative to random genomic background probes); higher = stronger binding; sequences stand for … in GC…GCGATTGACAGCGTAGAATGAAGG
[1] = test system: PPARg:RXRa DBDmut IVT, anti-RXR (DBD mutation: RXRa K156A/R161A, NR concentration 270 nM, RXRa partner concentration 90 nM)
Outline: (§1)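 Ligand-free nuclear receptor dimers were applied to custom Agilent 4×180K protein-binding microarrays whose double-stranded probes carried direct-repeat seeds, single-nucleotide variants, half-site ablations and random human genomic background sequences in 34-nt variable regions. Incubation lasted 1 h. Binding z-scores were computed against the random background probes from regression-normalized fluorescence.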

[2] = test system: PPARg:RXRa IVT, anti-PPARg (NR concentration 270 nM, RXRa partner concentration 90 nM)
Outline: as §1

[3] = test system: PPARg DBDmut:RXRa IVT, anti-PPARg (DBD mutation: PPARg1 K132A/R137A, NR concentration 270 nM, RXRa partner concentration 90 nM)
Outline: as §1

[4] = test system: PPARg DBDmut IVT, anti-PPARg (DBD mutation: PPARg1 K132A/R137A, NR concentration 270 nM)
Outline: as §1

[5] = test system: PPARg homodimer (NR concentration 180 nM)
Outline: as §1

[6] = test system: PXR:RXRa (NR concentration 270 nM, RXRa partner concentration 90 nM)
Outline: as §1

[7] = test system: PXR homodimer (NR concentration 270 nM)
Outline: as §1

[8] = test system: RARa:RXR (NR concentration 270 nM, RXRa partner concentration 90 nM)
Outline: as §1

[9] = test system: RARa homodimer (NR concentration 270 nM)
Outline: as §1

[10] = test system: RARb:RXRa (NR concentration 270 nM, RXRa partner concentration 90 nM)
Outline: as §1

Sequence | PBM binding z-score [1] | PBM binding z-score [2] | PBM binding z-score [3] | PBM binding z-score [4] | PBM binding z-score [5] | PBM binding z-score [6] | PBM binding z-score [7] | PBM binding z-score [8] | PBM binding z-score [9] | PBM binding z-score [10]
GCATATAGGTAATACAAGGTGAAACTCCGATTGT | 4.64 | 3.25 | 1.19 | 0.842 | 0.705 | 0.857 | -0.379 | 1.52 | 0.524 | 0.667
CGAACTATGTCATCCAGGACAGTGAATACATTGA | 3.74 | 2.94 | 1.29 | 1.1 | 0.502 | 0.317 | -0.051 | 0.733 | 0.52 | 0.805
TGGCCTAGGTCAGATCGGGCCAGTATACGCTATA | -0.485 | 1.03 | -1.16 | -1.38 | -0.396 | 0.928 | -0.757 | 0.548 | -1.18 | 2.85
CCTAGTTGGTCAAGGTCACACACGCTATAGGTAC | 2.68 | 3.52 | 0.555 | 1.3 | 4.56 | 4.41 | 2.97 | 4.88 | 4.38 | 4.17
TAGCCTGGGTCAGATCGGGCCAGTATACGCTATA | -0.428 | 0.885 | -0.83 | -0.762 | -0.849 | 0.931 | -0.947 | 0.69 | -0.739 | 2.33
AGAATGAGGTTATTAAGATAAGGGAATTGCGGTC | 2.05 | 2.31 | 1.03 | 0.188 | 0.58 | 0.886 | 0.278 | 1.24 | 0.541 | 1.23
GCTAACAGGCCATTTGGGTCACTCAATGACGGGC | 1.61 | 1.82 | -0.246 | -0.627 | 0.24 | 0.795 | 0.0442 | 1.03 | -0.111 | 1.81
ACTTGCGGGTCAACGAGGTTATAGCACGCGTATA | 5.15 | 4.85 | 1.36 | 0.482 | 2.04 | 4.86 | 3.57 | 5.03 | 1.02 | 3.83
GCTAGTAGATCAAGGTTAAGAAAGACTAAGCTAA | 1.22 | 0.943 | -0.176 | -0.411 | -0.263 | 0.229 | 0.0369 | 0.542 | 0.169 | 0.561
TCATATAGCTAATACAGGTGAAAGTCGGCATCTA | 1.68 | 0.828 | 0.761 | 0.528 | 0.511 | 0.475 | -0.0901 | 0.626 | 0.67 | 0.139
ATCTCTAGGTAAAAGTTCAGTGACTCCCGAGGAT | 2.54 | 3.69 | 1.46 | 1.46 | 1.59 | 2.36 | 1.59 | 1.97 | 0.841 | 2.39
AGAACGAGGGCACGCCGAGTTGATAGCAGAGTAG | 3.84 | 4.08 | 0.68 | -0.645 | 0.0729 | 1.38 | 0.119 | 0.82 | -0.438 | 2.57
AGTCAAAGTTCACCTAGGTAACGTAAGATATGCT | 1.22 | 4.08 | 1.35 | 1.84 | 2.06 | 4.76 | 3.76 | 3.95 | 1.51 | 4.99
ATCGTAAGGTCGAAGGTGAGTATACCCACCCGAA | -0.143 | 1.54 | 1.22 | -0.311 | 1.79 | 1.87 | -0.0484 | 3.33 | 0.0373 | 2.74
TCTTGTAGATCAACAGGAGGTTTAGAAAGATCGA | 1.64 | 0.449 | 0.726 | 0.199 | 0.11 | -0.0955 | -0.425 | 0.104 | -0.667 | -0.271
CAAACTAGGTCAAAGGTTAAAGTCGAGCCAACCA | 8.92 | 9.36 | 6.93 | 5.38 | 5.15 | 5.99 | 0.433 | 8.12 | 2.07 | 5.01
ACAGACAGGTGGGTGAAGGTAACTCAGCTGGACG | 0.962 | 1.16 | 0.32 | -0.724 | 0.276 | -0.217 | 0.171 | 0.0103 | -0.0597 | 0.155
ATCTCTAGGTGAAGTTCAGTGAAAGATCGATAGA | 4.94 | 4.09 | 1.05 | 1.05 | 0.329 | 0.872 | 0.828 | 0.684 | 0.618 | 1.7
TAGCCTAGGTCAGATCTGGCCAGTATACGCTATA | 0.589 | 1.44 | -0.455 | -0.0508 | -0.0754 | 0.447 | -1.1 | 0.766 | -1.06 | 2.98
ATCGAAAGGTCGTGAGGTGAGTATCCAGAAAGGC | 0.293 | 2.48 | 1.2 | 1.27 | 1.41 | 3.13 | 0.135 | 4.25 | 0.545 | 3.93
GCGACTGGGGCATCAGCAGCTTACCATAACTTAA | 4.14 | 2.77 | -0.78 | -0.628 | -0.268 | -0.462 | -0.432 | -0.454 | -0.449 | 0.116
ATAATGAGGTTACCAAAGATCAGGGAAACGCTTG | 4.27 | 3.93 | 1.55 | 1.88 | 0.591 | 1.51 | 0.204 | 1.93 | 1.22 | 2.14
ATTTCTAGGTAAAGATAGTTCAGTGAATGCAAAT | 4.34 | 3.44 | 1.56 | 1.86 | 1.56 | 1.08 | 1.16 | 0.625 | 1.49 | 0.8
GGCACGAGGGCAAGTTGATAGCAGAGTTTGATGG | 2.14 | 1.32 | -0.405 | -1.03 | 0.282 | 1.01 | 0.171 | 0.665 | -0.327 | 2.59
